Reference: PubChem BioAssay (Tox21)
Results filed as inconclusive are left out. Activity calls are given as the source filed them. Unless noted, calls come from the whole dose curve; as a rule, active = well fitted curve in the direction sought with a large enough effect in the repeat runs; inconclusive = weak or mixed curves; inactive = no such curve, though single readings can be large; an effect the other way counts as inactive or inconclusive.

Key:
[1] = qHTS assay for small molecules that induce genotoxicity in human embryonic kidney cells expressing luciferase-tagged ATAD5 (AID 651632); note: nearly all actives have a fitted effect of over 15% in size; note: potency is the fitted concentration of half-maximal effect
Outline: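 Cells were seeded at 2,000 per well, dosed with compound, and incubated 16 hr at 37C in 5% CO2. Luciferase activity was then quantified after a 30 min room-temperature incubation with Amplite.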

[2] = qHTS assay for small molecule agonists of the p53 signaling pathway - cell viability (AID 651633; calls by dose curve; note: nearly all actives have a fitted effect of over 30% in size; note: potency is the fitted concentration of half-maximal effect)
Outline: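 Viability counter-read: CellTiter-Glo luminescence (30 min, room temperature) in the same p53RE-bla plates. These plates had been exposed to compounds for 16 h at 37 C.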

[3] = qHTS assay for small molecules that induce genotoxicity in human embryonic kidney cells expressing luciferase-tagged ATAD5 - cell viability (AID 651634; calls by dose curve; note: nearly all actives have a fitted effect of over 25% in size)
Outline: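 Cells (HEK293T, luciferase-tagged ATAD5) are seeded at 2,000 per well, dosed with compound or DMSO vehicle, and incubated 15.5 hr at 37C and 5% CO2. CellTiter-Fluor is added for 30 min before fluorescence is measured.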

[4] = qHTS assay for small molecule disruptors of the mitochondrial membrane potential - cell viability (AID 720634; calls by dose curve;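 note: human HepG2 liver cancer cells; series mostly up to about 83 µM; nearly all actives have a fitted effect of over 20% in size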)
Outline: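 Cytotoxicity was measured by ATP quantitation in HepG2 wells that had first been treated with compound for 1 hr and stained with m-MPI dye; CellTiter-Glo incubation was 30 min at room temperature.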

[5] = qHTS assay for small molecule disruptors of the mitochondrial membrane potential (AID 720635); note: potency is the fitted concentration of half-maximal effect
Outline: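 Mitochondrial membrane potential tracked with Mito-MPS dye, red aggregates (ex 540/em 590 nm) against green monomers (ex 490/em 535 nm). Compound treatment 1 hr at 37C, dye 30 min in HepG2.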

[6] = qHTS assay to test for compound auto fluorescence at 590 nm (red) in HepG2 cells (AID 720674)
Outline: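 1 hr compound incubation on HepG2 cells, 37 C, 5% CO2; plate read ex 540 nm / em 590 nm; intensities reported as Rose Bengal sodium equivalents.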

[7] = qHTS assay to test for compound auto fluorescence at 535 nm (green) in HepG2 cells (AID 720675)
[8] = qHTS assay to test for compound auto fluorescence at 460 nm (blue) in HEK293 cells (AID 720678); note: potency is the fitted concentration of half-maximal effect
Outline: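 HEK293 cells (2,000 per well, medium with 10% dialyzed FBS) attached for 4-5 hr at 37C, then received compound and stood overnight at 37C, 5% CO2. Blue fluorescence was read at Ex/Em 405/460 nm and expressed relative to triamterene.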

[9] = qHTS assay to test for compound auto fluorescence at 590 nm (red) in HEK293 cells (AID 720679)
Outline: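 HEK293 cells (2,000/well, medium with 10% dialyzed FBS) attached for 4-5 hr at 37C, received 23 nL compound and were incubated overnight at 37C, 5% CO2. Red fluorescence was then read at 540/590nm Ex/Em, referenced to Rose Bengal sodium.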

[10] = qHTS assay to test for compound auto fluorescence at 535 nm (green) in HEK293 cells (AID 720680)
[11] = qHTS assay to test for compound auto fluorescence at 535 nm (green) in HEK293 cell free culture (AID 720682)
Outline: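 Cell-free medium (DMEM, 10% FBS) receives compound or DMSO by pintool. Plate read directly at Ex 485/Em 535 nm. Signal converted to fluorescein equivalency.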

[12] = qHTS assay to test for compound auto fluorescence at 590 nm (red) in HEK293 cell free culture (AID 720683)
Outline: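 Red-channel autofluorescence of compounds in culture medium (DMEM, 10% FBS), no cells, measured at 540/590 nm. Rose Bengal sodium is the reference fluorophore for equivalence.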

[13] = qHTS assay to test for compound auto fluorescence at 460 nm (blue) in HepG2 cell free culture (AID 720685)
Outline: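 Cell-free plates of MEM plus 10% FBS received 23 nL compound or DMSO vehicle; blue-channel (405/460 nm) intensity scored against triamterene as reference fluorophore.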

[14] = qHTS assay to test for compound auto fluorescence at 535 nm (green) in HepG2 cell free culture (AID 720686)
[15] = qHTS assay to test for compound auto fluorescence at 460 nm (blue) in HepG2 cells (AID 720687)
Outline: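 Blue-channel autofluorescence (Ex/Em 405/460 nm, triamterene-equivalent) was measured after 1 hr compound exposure at 37 C, 5% CO2. Cells were HepG2, plated overnight at 37 C in MEM plus 10% FBS.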

[16] = biological target: Glucocorticoid receptor (Homo sapiens) (UniProt P04150); experiment: qHTS assay to identify small molecule agonists of the glucocorticoid receptor (GR) signaling pathway (AID 720691; active = well fitted activation curve with a large enough effect in the signal ratio in the repeat runs, not every such curve was filed as active; the % refers to the signal ratio)
Sequence of Glucocorticoid receptor (Homo sapiens) (P04150 whole entry, looked up): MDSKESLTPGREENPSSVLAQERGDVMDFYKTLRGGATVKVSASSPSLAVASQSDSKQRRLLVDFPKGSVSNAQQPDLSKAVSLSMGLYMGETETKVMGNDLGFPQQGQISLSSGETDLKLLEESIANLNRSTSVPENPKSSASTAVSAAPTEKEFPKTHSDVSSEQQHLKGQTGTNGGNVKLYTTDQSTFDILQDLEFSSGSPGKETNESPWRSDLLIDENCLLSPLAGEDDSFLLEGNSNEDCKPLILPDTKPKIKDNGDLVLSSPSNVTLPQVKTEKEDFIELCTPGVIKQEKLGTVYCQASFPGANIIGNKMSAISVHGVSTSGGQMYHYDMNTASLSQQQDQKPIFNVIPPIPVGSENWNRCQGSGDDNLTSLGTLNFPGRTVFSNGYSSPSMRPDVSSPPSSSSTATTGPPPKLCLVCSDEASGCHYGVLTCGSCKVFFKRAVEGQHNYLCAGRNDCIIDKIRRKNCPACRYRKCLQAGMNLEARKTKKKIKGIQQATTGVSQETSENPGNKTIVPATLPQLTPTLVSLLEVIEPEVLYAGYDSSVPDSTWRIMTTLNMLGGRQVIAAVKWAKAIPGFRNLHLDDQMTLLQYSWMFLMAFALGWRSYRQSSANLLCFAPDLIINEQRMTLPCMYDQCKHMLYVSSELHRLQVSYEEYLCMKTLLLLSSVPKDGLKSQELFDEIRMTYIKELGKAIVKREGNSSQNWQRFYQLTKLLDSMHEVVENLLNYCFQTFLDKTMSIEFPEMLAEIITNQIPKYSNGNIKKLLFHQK
Outline: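 Steps: seed GR-bla HeLa cells, incubate 4 h at 37 C/5% CO2; pin-transfer DMSO-dissolved compounds; incubate 18 h at 37 C; add LiveBLAzer B/G FRET substrate; after 2 h at room temperature, measure fluorescence.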

[17] = biological target: Glucocorticoid receptor (Homo sapiens) (UniProt P04150); experiment: qHTS assay to identify small molecule antagonists of the glucocorticoid receptor (GR) signaling pathway (AID 720692; active = well fitted inhibition curve with a large enough effect in the signal ratio in the repeat runs, not every such curve was filed as active; the % refers to the signal ratio)
Outline: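 Antagonism was scored as loss of dexamethasone-driven (5 nM final) reporter signal in HeLa cells bearing a glucocorticoid response element–beta-lactamase construct, after 18 h compound exposure at 37 C and 2 h FRET substrate loading.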

[18] = qHTS assay to test for compound auto fluorescence at 590 nm (red) in HepG2 cell free culture (AID 720684)
Outline: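 No cells present: MEM + 10% FBS only. Compound pinned in, red label read (540/590 nm). Activity = fluorescence equivalent to Rose Bengal sodium.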

[19] = qHTS assay for small molecule agonists of the p53 signaling pathway (AID 651631; calls by dose curve; note: nearly all actives have a fitted effect of over 15% in size)
Outline: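 p53RE-bla HCT-116 cells; compounds 16 h, 37 °C; LiveBLAzer B/G FRET substrate 2 h RT; fluorescence intensity read-out, qHTS format.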

[20] = qHTS assay to test for compound auto fluorescence at 460 nm (blue) in HEK293 cell free culture (AID 720681); note: potency is the fitted concentration of half-maximal effect
Outline: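 Blue fluorescence (Ex 405/Em 460 nm, triamterene-equivalent) was read immediately after pin transfer of compound or DMSO into medium (DMEM, 10% FBS) without cells.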
% is set by controls: 0 for no effect and ±100 for the full control effect; tags give direction and shape of the fitted curve or compound fluorescence and quenching.

C=C(C)c1cccc(C(=C)C)c1
inactive: Potency [1] | Potency [2] | Potency [3] | Potency [4] | Potency [5] | Potency [6] | Potency [7] | Potency [8] | Potency [9] | Potency [10] | Potency [11] | Potency [12] | Potency [13] | Potency [14] | Potency [15] | Potency [16] | Potency [17]

CCCCCCCCCCOC(=O)c1ccccc1C(=O)OCCCCCCCC
inactive: Potency [1] | Potency [2] | Potency [3] | Potency [4] | Potency [5] | Potency [6] | Potency [7] | Potency [8] | Potency [9] | Potency [10] | Potency [11] | Potency [12] | Potency [18] | Potency [13] | Potency [14] | Potency [16]

O=C(O)CN(CCN(CC(=O)O)CC(=O)O)CC(=O)O
inactive: Potency [19] | Potency [3] | Potency [6] | Potency [7] | Potency [8] | Potency [9] | Potency [10] | Potency [20] | Potency [11] | Potency [12] | Potency [18] | Potency [13] | Potency [14] | Potency [15]

COc1ccc(-c2coc3cc(O)ccc3c2=O)cc1
inactive: Potency [2] | Potency [3] | Potency [4] | Potency [6] | Potency [7] | Potency [8] | Potency [9] | Potency [10] | Potency [11] | Potency [12] | Potency [18] | Potency [13] | Potency [14] | Potency [15] | Potency [16]
active: Potency [1] 1.72 µM | Potency [5] 10.9 µM

OC/C=C/CO
inactive: Potency [19] | Potency [2] | Potency [3] | Potency [7] | Potency [8] | Potency [9] | Potency [11] | Potency [12] | Potency [18] | Potency [13] | Potency [14]

S=c1nccc[nH]1
inactive: Potency [1] | Potency [2] | Potency [3] | Potency [4] | Potency [5] | Potency [7] | Potency [8] | Potency [9] | Potency [10] | Potency [20] | Potency [11] | Potency [12] | Potency [18] | Potency [13] | Potency [14] | Potency [15]

CC(C)(c1cc(Br)c(OCC(Br)CBr)c(Br)c1)c1cc(Br)c(OCC(Br)CBr)c(Br)c1 (centres undefined)
inactive: Potency [19] | Potency [2] | Potency [3] | Potency [6] | Potency [8] | Potency [9] | Potency [10] | Potency [20] | Potency [11] | Potency [12] | Potency [13] | Potency [15] | Potency [16] | Potency [17]

CCCC1CCC(=O)CC1
inactive: Potency [1] | Potency [2] | Potency [3] | Potency [4] | Potency [5] | Potency [6] | Potency [7] | Potency [8] | Potency [9] | Potency [10] | Potency [20] | Potency [11] | Potency [12] | Potency [18] | Potency [14] | Potency [15] | Potency [16] | Potency [17]

O=C1CCCCCCCCCCCCCCCO1
inactive: Potency [19] | Potency [2] | Potency [4] | Potency [5] | Potency [6] | Potency [8] | Potency [9] | Potency [20] | Potency [11] | Potency [12] | Potency [18] | Potency [13] | Potency [16]

NC[C@H]1O[C@H](O[C@H]2[C@H](O[C@@H]3O[C@H](CO)[C@@H](O)[C@H]3O)C(O)[C@H](N)C[C@@H]2N)[C@H](N)[C@@H](O)[C@@H]1O (some centres undefined)
inactive: Potency [19] | Potency [3] | Potency [4] | fluorescence, % of triamterene [8] -0.0357% [at 18.6 µM] | fluorescence, % of fluorescent control [9] 0.971% [at 18.6 µM] | fluorescence, % of fluorescein [10] -0.0694% [at 18.6 µM] | fluorescence, % of fluorescent control [20] -0.0104% [at 18.6 µM] | activity change [11] -0.144% [at 18.6 µM, hits give high values] | fluorescence, % of fluorescent control [12] 0.335% [at 18.6 µM] | fluorescence, % of Rose Bengal [18] -0.0591% [at 18.6 µM] | fluorescence, % of fluorescent control [13] 0.0653% [at 18.6 µM] | fluorescence, % of fluorescein control [14] -0.0227% [at 18.6 µM] | fluorescence, % of fluorescent control [15] -0.0247% [at 18.6 µM] | Potency [16] | Potency [17]

COC(=O)c1ccccc1OC
inactive: Potency [1] | Potency [2] | Potency [3] | Potency [4] | Potency [5] | Potency [6] | Potency [7] | Potency [8] | Potency [9] | Potency [20] | Potency [11] | Potency [12] | Potency [14] | Potency [15] | Potency [16]

c1ccc(C(O[C@@H]2CCCN(CCc3ccc4c(c3)OCO4)C2)c2ccccc2)cc1
inactive: Potency [1] | Potency [2] | Potency [3] | Potency [6] | Potency [7] | Potency [8] | Potency [9] | Potency [10] | Potency [20] | Potency [11] | Potency [18] | Potency [15] | Potency [16]

Cc1cc(=O)oc2cc(O)cc(O)c12
active: Potency [5] 61.3 µM | Potency [8] 39.8 µM [fluorescent] | Potency [20] 39.8 µM
inactive: Potency [1] | Potency [2] | Potency [3] | Potency [4] | Potency [7] | Potency [9] | Potency [10] | Potency [11] | Potency [12] | Potency [14]

Cc1c(C)c([N+](=O)[O-])c(C(C)(C)C)c([N+](=O)[O-])c1C
inactive: Potency [1] | Potency [2] | Potency [3] | Potency [6] | Potency [7] | Potency [9] | Potency [10] | Potency [20] | Potency [11] | Potency [12] | Potency [18] | Potency [13] | Potency [14] | Potency [15]

O=C(O)c1cc(O)c2ccccc2c1O
inactive: Potency [1] | Potency [3] | Potency [6] | Potency [7] | Potency [8] | Potency [9] | Potency [10] | Potency [20] | Potency [11] | Potency [12] | Potency [14] | Potency [15]
active: Potency [2] 30.6 µM
